Common to all, as to test: DAPPL (digital affinity profiling via proximity ligation, sequencing); 10 mM Tris-HCl pH 7.5, 50 mM NaCl, 1 mM DTT, 4% glycerol, room temperature, 30 min; GST-TFs on glutathione beads, 16-mer random dsDNA library, 0.1% formaldehyde crosslink after washing; high values mean tight binding
Common to all, as to settings: protein: recombinant; tags: N-terminal GST; dsDNA, one strand shown

One test deals with T1, ELK1 (Homo sapiens, UniProt P19419 1-428).
T1 sequence: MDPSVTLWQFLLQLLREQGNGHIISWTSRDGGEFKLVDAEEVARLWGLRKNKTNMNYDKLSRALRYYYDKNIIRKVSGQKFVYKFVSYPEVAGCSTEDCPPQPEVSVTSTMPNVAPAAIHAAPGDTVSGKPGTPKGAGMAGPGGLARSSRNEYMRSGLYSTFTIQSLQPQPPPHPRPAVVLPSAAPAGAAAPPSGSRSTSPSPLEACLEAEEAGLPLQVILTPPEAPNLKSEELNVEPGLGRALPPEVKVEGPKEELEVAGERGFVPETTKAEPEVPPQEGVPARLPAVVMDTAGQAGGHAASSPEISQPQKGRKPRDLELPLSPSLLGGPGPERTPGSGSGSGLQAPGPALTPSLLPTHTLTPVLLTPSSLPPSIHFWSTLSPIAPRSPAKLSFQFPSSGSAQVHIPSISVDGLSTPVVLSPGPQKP
A digest of the protocol:
(§1)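 Binding signal is each hexamer's read frequency for a factor divided by its frequency in the tag-only sample. The factors were GST-fused human transcription factors from yeast, captured on glutathione beads, DNA-barcoded and pooled with that sample. Pools were incubated with 200 nmole of a random double-stranded 16-mer DNA library in Tris/NaCl/DTT/glycerol buffer at room temperature for 30 min, then washed, crosslinked with 0.1% formaldehyde, proximity-ligated with BsaI/T4 ligase (1 h, 37 °C), PCR-amplified and sequenced on an Illumina NextSeq500.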

In a further test the target is T2, GABPA (Homo sapiens, UniProt Q06546 1-454).
T2 sequence: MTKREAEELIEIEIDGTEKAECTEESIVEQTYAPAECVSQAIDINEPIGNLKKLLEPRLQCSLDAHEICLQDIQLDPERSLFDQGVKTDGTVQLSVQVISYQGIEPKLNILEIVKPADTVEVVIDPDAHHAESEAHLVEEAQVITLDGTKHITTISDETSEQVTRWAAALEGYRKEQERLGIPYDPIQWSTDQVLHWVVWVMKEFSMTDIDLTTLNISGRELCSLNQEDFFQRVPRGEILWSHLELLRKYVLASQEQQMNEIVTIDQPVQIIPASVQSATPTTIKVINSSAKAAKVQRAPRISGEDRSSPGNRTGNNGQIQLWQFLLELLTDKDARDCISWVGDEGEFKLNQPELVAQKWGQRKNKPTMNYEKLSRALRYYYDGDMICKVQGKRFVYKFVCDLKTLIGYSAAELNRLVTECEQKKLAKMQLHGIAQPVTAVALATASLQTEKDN
In short, it runs like this:
as §1

A further test addresses T3, ERG (Homo sapiens, UniProt P11308 1-479).
T3 sequence: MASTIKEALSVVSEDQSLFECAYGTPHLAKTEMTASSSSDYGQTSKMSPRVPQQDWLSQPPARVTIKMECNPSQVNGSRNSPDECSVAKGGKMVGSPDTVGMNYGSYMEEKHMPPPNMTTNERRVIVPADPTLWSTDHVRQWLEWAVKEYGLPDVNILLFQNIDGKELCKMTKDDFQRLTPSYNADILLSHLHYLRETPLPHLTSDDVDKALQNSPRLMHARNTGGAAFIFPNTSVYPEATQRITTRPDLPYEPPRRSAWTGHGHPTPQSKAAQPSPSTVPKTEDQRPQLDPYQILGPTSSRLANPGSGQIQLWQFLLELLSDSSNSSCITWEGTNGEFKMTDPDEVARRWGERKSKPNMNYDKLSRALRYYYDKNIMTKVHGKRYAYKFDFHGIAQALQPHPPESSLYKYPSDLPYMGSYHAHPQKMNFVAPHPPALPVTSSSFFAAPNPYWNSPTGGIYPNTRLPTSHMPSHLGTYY
A digest of the protocol:
as §1

The next test deals with T4, FEV (Homo sapiens, UniProt Q99581 1-238).
T4 sequence: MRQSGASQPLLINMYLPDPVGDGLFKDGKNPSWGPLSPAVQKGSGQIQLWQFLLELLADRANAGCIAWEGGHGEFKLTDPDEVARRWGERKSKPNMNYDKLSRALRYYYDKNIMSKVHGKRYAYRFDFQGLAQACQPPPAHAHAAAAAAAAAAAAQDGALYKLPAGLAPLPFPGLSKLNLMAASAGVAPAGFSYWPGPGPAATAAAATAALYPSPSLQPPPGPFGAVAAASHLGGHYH
A digest of the protocol:
as §1

For another test, the target named is ETV5 (Homo sapiens, UniProt P41161 1-510). In short, it runs like this: as §1
ETV5, sequence (P41161 whole entry): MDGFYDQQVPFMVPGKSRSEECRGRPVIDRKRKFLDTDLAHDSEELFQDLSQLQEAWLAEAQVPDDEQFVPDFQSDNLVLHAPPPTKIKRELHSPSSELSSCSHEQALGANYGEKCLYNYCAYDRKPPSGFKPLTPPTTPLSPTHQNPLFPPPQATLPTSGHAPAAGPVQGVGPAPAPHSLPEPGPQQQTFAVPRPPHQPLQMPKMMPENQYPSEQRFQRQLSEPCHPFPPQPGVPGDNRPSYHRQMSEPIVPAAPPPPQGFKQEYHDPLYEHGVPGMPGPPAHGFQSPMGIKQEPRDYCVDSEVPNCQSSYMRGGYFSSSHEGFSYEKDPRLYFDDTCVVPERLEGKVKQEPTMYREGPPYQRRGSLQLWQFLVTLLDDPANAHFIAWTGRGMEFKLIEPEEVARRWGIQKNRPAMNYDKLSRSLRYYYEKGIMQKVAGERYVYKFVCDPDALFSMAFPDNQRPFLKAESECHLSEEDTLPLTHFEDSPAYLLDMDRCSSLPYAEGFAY
Another test addresses ELF4 (Homo sapiens, UniProt Q99607 1-663). A digest of the protocol: as §1
Another test concerns the target T5, ELK4 (Homo sapiens, UniProt P28324-2 1-405).
T5 sequence: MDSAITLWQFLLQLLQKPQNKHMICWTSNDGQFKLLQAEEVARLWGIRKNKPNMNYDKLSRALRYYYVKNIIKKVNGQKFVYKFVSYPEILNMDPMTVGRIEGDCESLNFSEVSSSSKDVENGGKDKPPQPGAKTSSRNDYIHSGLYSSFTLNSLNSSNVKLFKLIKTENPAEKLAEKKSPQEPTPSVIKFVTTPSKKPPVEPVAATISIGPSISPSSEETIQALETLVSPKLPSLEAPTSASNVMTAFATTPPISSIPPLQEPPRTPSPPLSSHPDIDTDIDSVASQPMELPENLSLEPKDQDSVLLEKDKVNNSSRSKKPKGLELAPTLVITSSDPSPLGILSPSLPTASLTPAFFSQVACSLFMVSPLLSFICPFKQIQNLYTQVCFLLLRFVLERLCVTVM
A digest of the protocol: as §1

A further test has as its target T6, ETV2 (Homo sapiens, UniProt O00321 1-342).
T6 sequence: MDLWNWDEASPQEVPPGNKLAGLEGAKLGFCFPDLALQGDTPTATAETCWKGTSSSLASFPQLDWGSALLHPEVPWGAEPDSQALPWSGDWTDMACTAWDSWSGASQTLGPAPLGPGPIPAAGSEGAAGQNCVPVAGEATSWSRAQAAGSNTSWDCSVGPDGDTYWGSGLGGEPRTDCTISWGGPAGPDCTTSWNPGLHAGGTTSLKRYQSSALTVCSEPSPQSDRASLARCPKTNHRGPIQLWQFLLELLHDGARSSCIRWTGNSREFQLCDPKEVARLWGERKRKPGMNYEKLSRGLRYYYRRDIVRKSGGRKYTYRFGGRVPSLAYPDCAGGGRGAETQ
In short, it runs like this:
as §1

The next test deals with ETV1 (Homo sapiens, UniProt P50549 1-477). In short, it runs like this: as §1
ETV1, sequence (P50549 whole entry): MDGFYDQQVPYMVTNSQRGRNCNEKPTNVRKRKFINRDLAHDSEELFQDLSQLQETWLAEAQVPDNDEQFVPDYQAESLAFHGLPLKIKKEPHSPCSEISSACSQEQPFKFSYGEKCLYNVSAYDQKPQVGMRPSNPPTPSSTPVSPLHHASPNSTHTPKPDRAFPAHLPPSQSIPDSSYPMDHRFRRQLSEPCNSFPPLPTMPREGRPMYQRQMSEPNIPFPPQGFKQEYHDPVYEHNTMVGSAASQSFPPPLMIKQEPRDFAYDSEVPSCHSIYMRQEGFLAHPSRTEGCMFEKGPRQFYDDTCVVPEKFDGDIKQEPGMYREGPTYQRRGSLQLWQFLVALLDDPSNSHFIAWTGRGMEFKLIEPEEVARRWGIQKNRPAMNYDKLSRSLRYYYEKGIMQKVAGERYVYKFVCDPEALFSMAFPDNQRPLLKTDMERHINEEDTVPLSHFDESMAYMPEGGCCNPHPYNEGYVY
In the next test the target is T7, ETS2 (Homo sapiens, UniProt P15036 1-469).
T7 sequence: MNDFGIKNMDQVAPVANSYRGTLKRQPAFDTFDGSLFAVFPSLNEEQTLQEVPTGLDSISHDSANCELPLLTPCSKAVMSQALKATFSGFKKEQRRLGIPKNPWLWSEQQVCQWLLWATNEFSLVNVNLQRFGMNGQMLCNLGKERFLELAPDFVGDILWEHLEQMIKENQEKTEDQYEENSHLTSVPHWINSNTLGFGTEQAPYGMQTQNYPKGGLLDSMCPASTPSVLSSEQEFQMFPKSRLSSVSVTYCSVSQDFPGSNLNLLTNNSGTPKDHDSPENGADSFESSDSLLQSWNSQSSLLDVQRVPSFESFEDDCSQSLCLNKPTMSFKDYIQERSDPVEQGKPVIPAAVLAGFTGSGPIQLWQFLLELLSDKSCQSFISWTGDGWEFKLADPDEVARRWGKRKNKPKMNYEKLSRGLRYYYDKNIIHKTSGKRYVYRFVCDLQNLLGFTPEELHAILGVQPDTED
In short, it runs like this:
as §1

Another test concerns the target T8, ETV7 (Homo sapiens, UniProt Q9Y603 1-341).
T8 sequence: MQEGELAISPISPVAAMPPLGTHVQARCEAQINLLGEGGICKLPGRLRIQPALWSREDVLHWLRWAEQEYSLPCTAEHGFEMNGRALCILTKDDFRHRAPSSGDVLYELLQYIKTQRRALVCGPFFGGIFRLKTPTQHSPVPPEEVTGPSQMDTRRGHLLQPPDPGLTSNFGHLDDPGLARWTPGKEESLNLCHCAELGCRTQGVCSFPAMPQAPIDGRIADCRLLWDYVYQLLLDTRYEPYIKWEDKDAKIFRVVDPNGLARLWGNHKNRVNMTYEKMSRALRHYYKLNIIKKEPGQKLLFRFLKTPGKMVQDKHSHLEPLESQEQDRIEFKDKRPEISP
In short, it runs like this: as §1

The target in another test is T9, ETV3 (Homo sapiens, UniProt P41162-2 1-143).
T9 sequence: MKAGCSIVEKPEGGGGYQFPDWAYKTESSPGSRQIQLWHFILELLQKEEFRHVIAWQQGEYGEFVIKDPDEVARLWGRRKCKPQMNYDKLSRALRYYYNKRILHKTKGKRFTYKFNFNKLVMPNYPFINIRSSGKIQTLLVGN
In short, it runs like this: as §1

The target of a further test is ETV6 (Homo sapiens, UniProt P41212 1-452). A digest of the protocol: as §1
ETV6, sequence (P41212 whole entry): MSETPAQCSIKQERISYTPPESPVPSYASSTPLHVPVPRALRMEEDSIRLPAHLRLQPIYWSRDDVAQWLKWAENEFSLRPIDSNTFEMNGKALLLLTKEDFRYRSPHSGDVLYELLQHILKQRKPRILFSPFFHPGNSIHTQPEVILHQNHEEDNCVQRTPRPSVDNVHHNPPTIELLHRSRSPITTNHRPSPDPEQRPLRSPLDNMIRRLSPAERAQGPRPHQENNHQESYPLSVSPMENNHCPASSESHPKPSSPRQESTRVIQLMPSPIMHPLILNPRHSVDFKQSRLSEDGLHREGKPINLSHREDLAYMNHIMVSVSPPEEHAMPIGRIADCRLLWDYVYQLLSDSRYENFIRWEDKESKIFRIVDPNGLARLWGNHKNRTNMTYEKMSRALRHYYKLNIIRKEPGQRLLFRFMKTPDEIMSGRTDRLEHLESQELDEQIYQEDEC
In another test the target is ELF1 (Homo sapiens, UniProt P32519 1-619). A digest of the protocol:
as §1

The next test has as its target SPI1 (Homo sapiens, UniProt P17947 1-270). In short, it runs like this:
as §1

A further test addresses SPIB (Homo sapiens, UniProt Q01892 1-262). A digest of the protocol: as §1
A further test deals with T10, ELF3 (Homo sapiens, UniProt P78545 1-371).
T10 sequence: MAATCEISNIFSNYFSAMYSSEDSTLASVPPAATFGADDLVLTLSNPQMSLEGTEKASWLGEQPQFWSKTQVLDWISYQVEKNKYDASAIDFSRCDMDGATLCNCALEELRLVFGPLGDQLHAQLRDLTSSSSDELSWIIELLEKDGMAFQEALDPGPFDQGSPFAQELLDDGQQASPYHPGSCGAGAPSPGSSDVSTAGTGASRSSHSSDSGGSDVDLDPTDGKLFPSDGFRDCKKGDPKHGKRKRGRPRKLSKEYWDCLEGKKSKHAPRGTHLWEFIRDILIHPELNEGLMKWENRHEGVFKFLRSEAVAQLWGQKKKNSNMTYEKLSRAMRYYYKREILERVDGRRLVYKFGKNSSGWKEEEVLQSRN
In short, it runs like this: as §1

A further test addresses T11, ETV3L (Homo sapiens, UniProt Q6ZN32 1-361).
T11 sequence: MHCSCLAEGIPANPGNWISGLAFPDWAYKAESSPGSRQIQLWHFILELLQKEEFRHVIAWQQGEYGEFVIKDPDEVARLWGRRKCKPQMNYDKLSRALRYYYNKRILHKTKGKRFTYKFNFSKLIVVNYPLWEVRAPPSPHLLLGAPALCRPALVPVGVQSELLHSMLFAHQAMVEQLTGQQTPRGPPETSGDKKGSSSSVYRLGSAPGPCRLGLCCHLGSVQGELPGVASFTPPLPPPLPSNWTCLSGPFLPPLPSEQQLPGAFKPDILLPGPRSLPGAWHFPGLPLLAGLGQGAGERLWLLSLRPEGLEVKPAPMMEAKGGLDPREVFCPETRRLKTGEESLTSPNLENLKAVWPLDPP
In short, it runs like this:
as §1

2 sequences from PMC7862700, “An all-to-all approach to the identification of sequence-specific readers for epigenetic DNA modifications on cytosine” can be followed below.

ELF4, sequence (Q99607 whole entry): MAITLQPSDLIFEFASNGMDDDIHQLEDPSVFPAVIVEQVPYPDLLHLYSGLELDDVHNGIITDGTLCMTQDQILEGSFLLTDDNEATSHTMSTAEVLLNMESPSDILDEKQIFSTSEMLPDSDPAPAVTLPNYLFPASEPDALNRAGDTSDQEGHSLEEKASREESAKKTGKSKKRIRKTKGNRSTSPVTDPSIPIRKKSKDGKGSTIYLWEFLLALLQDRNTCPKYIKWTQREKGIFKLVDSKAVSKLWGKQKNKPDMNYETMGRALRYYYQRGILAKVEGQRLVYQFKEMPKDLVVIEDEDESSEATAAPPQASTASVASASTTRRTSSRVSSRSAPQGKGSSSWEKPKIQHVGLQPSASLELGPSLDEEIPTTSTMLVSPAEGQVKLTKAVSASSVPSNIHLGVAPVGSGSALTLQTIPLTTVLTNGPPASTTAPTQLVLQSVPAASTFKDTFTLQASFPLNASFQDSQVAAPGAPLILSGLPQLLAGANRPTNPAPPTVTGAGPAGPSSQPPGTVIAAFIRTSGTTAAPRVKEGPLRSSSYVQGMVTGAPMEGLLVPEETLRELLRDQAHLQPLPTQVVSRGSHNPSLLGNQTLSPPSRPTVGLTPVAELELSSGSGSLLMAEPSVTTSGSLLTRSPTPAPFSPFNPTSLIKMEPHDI
SPIB, sequence (Q01892 whole entry): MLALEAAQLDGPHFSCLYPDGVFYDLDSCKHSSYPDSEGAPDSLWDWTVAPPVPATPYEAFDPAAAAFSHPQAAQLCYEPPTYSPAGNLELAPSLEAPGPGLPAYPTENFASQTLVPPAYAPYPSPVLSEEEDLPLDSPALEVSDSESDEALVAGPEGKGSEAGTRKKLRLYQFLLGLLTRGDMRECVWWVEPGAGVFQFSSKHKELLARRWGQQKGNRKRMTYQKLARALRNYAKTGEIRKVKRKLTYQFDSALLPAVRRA
ELF1, sequence (P32519 whole entry): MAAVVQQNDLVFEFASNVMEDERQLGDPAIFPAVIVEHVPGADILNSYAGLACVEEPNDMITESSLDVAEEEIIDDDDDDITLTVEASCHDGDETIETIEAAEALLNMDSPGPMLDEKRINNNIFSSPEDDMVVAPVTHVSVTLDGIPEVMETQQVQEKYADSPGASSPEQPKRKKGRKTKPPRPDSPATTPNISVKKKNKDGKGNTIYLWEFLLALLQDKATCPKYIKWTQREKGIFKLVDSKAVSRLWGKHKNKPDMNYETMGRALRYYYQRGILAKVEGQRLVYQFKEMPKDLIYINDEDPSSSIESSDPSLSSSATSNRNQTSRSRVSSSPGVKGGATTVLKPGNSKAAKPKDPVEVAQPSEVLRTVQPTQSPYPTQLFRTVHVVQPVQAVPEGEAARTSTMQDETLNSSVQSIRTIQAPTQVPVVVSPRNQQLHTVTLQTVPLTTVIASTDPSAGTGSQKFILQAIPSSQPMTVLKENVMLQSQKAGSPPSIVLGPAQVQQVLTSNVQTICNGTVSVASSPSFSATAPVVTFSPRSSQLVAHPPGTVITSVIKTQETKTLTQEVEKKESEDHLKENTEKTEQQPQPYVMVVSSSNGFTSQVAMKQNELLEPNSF

In the case of GAAGCC, the binding signal in the test with ELK1 was 1.06 fold enrichment (6-mer frequency, TF over GST control); in the test with GABPA, 1 fold enrichment (6-mer frequency, TF over GST control); with ERG, 1.08 fold enrichment (6-mer frequency, TF over GST control); with FEV, 1.05 fold enrichment (6-mer frequency, TF over GST control); with ETV5, 1.07 fold enrichment (6-mer frequency, TF over GST control); with ELF4, 1.04 fold enrichment (6-mer frequency, TF over GST control). Besides, the binding signal with ELK4 was 1.01 fold enrichment (6-mer frequency, TF over GST control); in the test with ETV2 it was 1.04 fold enrichment (6-mer frequency, TF over GST control); with ETV1, 1.04 fold enrichment (6-mer frequency, TF over GST control); with ETS2, 1.01 fold enrichment (6-mer frequency, TF over GST control); with ETV7, 1.12 fold enrichment (6-mer frequency, TF over GST control); with ETV3, 1 fold enrichment (6-mer frequency, TF over GST control). Besides, the binding signal in the test with ETV6 was 1.09 fold enrichment (6-mer frequency, TF over GST control).

Regarding GTTACC, the binding signal with ELK1 was 1.16 fold enrichment (6-mer frequency, TF over GST control); in the test with GABPA, 1.05 fold enrichment (6-mer frequency, TF over GST control); with ERG, 1.04 fold enrichment (6-mer frequency, TF over GST control); in the test with ELF1, 1.04 fold enrichment (6-mer frequency, TF over GST control); in the test with SPI1, 1.12 fold enrichment (6-mer frequency, TF over GST control); with SPIB, 1.14 fold enrichment (6-mer frequency, TF over GST control). In addition, the binding signal with FEV is 1.07 fold enrichment (6-mer frequency, TF over GST control); with ETV5, 1.06 fold enrichment (6-mer frequency, TF over GST control); with ELF4, 1.07 fold enrichment (6-mer frequency, TF over GST control); with ELF3, 1.06 fold enrichment (6-mer frequency, TF over GST control); in the test with ETV1, 1.08 fold enrichment (6-mer frequency, TF over GST control); with ETV3L, 1.04 fold enrichment (6-mer frequency, TF over GST control). Moreover, the binding signal is 1.09 fold enrichment (6-mer frequency, TF over GST control) with ETS2; 1.02 fold enrichment (6-mer frequency, TF over GST control) in the test with ETV7; 1.03 fold enrichment (6-mer frequency, TF over GST control) in the test with ETV3; 1.03 fold enrichment (6-mer frequency, TF over GST control) with ETV6.
